SMILES strings stand for the structures. Several values for one entry are separate records, joined by “and”; a condition that tells them apart may be missing. Equal entries are not always repeated. Inconclusive results are not listed. Activity calls are given as the source filed them. The call rests on the fitted dose curve.
Potency means the concentration at half of the fitted maximal effect.

The nature of the first experiment: Primary qHTS to identify inhibitors of SARS-CoV-2 cell entry (AID 1645846). Further: nearly all actives have a fitted effect of over 45% in size. The settings on record: SARS-CoV-2 pseudovirus cell entry assay, luminescence; activity change, negative = inhibition: at 57.1 µM (top of the series) unless noted. From the text: Assay Provider: Wei Zheng, Ph.D.
National Center for Advancing Translational Sciences, National Institute of Health, Rockville, MD.
SARS-CoV-2 spike protein, within the viral envelope, mediates viral attachment and infection of host cells. The SARS-CoV-2 spike protein specifically binds to the host receptor ACE2 (Angiotensin-converting enzyme 2). This interaction promotes endocytosis of the viral particle, additional events lead to viral-host cell membrane fusion and release of the viral contents, allowing viral replication.
While SARS-CoV-2 requires BSL-3 facilities for live virus work, pseudotyped partices (PP) that incorporate SARS-CoV-2 spike proteins without replication elements could facilitate studies on viral entry mechanisms in a BSL-2 setting. This PP cell entry assay could also enable screening of small molecule compound libraries in BSL-2 setting to identify inhibitors of SARS-CoV-2 cell entry.
PROTOCOL TABLE (format as described by Inglese J, Shamu CE and Guy RK. 2007)
SEQUENCE No. (e.g., 1, 2, 3, etc.); […] (e.g., Cells, Incubation, Reagent, etc.); VALUE and DESCRIPTION.
1. Cells. Seed 1500 HEK293-ACE2 cells (Expi293F with stable expression of human ACE2) in 2 uL/well media (DMEM, 10% FBS, 1x L-glutamine, 1x Pen/Strep, 1 ug/ml puromycin) in white 1536-well assay plates (Greiner #782073).
2. Incubation. Incubate at 37C with 5% CO2 overnight (~16 h).
3. Compounds. Dispense 23 nL/well compounds in DMSO via pin transfer.
4. Incubation. Incubate for 1 hr at 37C 5% CO2.
5. Reagent. Dispense 2 uL/well of SARS-CoV-2-S pseudotyped particles. [a] PPs are produced with murine leukemia virus pseudotyping. [b] SARS-CoV-2-S is Wuhan-Hu-1 sequence (BEI #NR-52420) with C-terminal 19 amino acid truncation.
6. Centrifuge. […]
7. Incubation. Incubate at for 48 hr at 37C 5% CO2
8. Centrifuge. Remove supernatant with gentle centrifugation using a Blue Washer (BlueCat Bio).
9. Reagent. Dispense 4 uL/well of Bright-Glo Luciferase detection reagent (Promega #E2620).
10. Incubation. Incubate for 5 min at room temperature.
11. Detection. Read luminescence signal (Viewlux plate reader, PerkinElmer). Data was normalized with wells containing SARS-CoV-2-S PP as 100%, and wells containing bald PP (no fusion protein) as 0%.
Regarding `C[N+](C)(CCCCCC[N+](C)(C)C1c2ccccc2-c2ccccc21)C1c2ccccc2-c2ccccc21`, the activity change, negative = inhibition was -0.342%.
Same read-out and setting: the same measure for `C[C@@H](C1CC[C@@]2(O)C3=CC(=O)[C@@H]4C[C@@H](O)[C@@H](O)C[C@]4(C)[C@H]3CC[C@]12C)[C@H](O)CCC(C)(C)O` (stereo not given in full): -30.2%; for `CCC(O)c1ccccc1` (stereo not given): -0.957%; for `CC(C(=O)O)c1ccc(C2CCCCC2)c2ccccc12` (stereo not given): -4.82%.
For `CC(C)(S)[C@H](N)C(=O)O`, the activity change, negative = inhibition is -28.5% [at 5.25 µM].
As for `CN(C)C/C=C/C(=O)Nc1cc2c(Nc3ccc(F)c(Cl)c3)ncnc2cc1OC1CCOC1` (stereo not given), the Potency is 10 µM (active).
With `O=C1O[C@H]2[C@H](OC(O)[C@@H]2O)[C@@H]1O` (stereo not given in full), the “outcome” value is “inactive [at 114 µM]”.
For the compound `COc1ccc(C(=O)N2CCN(c3ccc4c(c3)CCC(=O)N4)CC2)cc1OC`, the activity change, negative = inhibition was 3.69% and -19.3%.
With `C=CC1=C(C(=O)O)N2C(=O)[C@@H](NC(=O)/C(=N\OCC(=O)O)c3csc(N)n3)[C@H]2SC1`, the activity change, negative = inhibition was -7.67%.
As for `CC1Oc2cc(cnc2N)-c2c(nn(C)c2C#N)CN(C)C(=O)c2ccc(F)cc21` (stereo not given), the activity change, negative = inhibition is -19.3%.
Turning to `CNC(=O)OCc1cccc(COC(=O)NC)n1`, the call was inactive.
For `C[C@H]1C[C@@H]2[C@H]([C@@H](O)C[C@@]3(C)[C@H]2CC[C@]3(O)C(=O)COC(=O)CCC(=O)O)[C@@]2(C)C=CC(=O)C=C12`, the activity change, negative = inhibition is -18.6%.
With `CNC(=O)Cn1cc(-c2ccc3c(c2)C(F)CC32NC(=O)N(CC(=O)N(Cc3ccc(F)cc3)[C@@H](C)C(F)(F)F)C2=O)cn1` (stereo not given in full), the activity change, negative = inhibition is -19.9% and -7.29%.
For the compound `COc1cc(N2CCC(O)CC2)ccc1Nc1cc(Nc2ccccc2S(=O)(=O)C(C)C)c2cc[nH]c2n1`, the activity change, negative = inhibition is -27.7%.
For the compound `COc1cc(C)[nH]c(=O)c1CN1CCc2c(Cl)cc([C@H](OC)C3COC3)c(Cl)c2C1=O`, the call was inactive.
As to `O=C(OCCO)c1ccccc1O`, the activity change, negative = inhibition was -11%.
Consider `C[C@]12CCC3c4ccc(OS(=O)(=O)O)cc4CCC3C1CCC2=O` (stereo not given in full), for which the activity change, negative = inhibition is -13.1%.
With `NC(=O)/C(=C/n1cnc(-c2cc(C(F)(F)F)cc(C(F)(F)F)c2)n1)c1cncnc1`, the Potency is 1.26 µM (active).
In the case of `C[C@@H]1[C@H](O)[C@@H](C)/C=C/C=C/C=C/C=C/C=C/C=C/C=C/[C@H](O[C@@H]2O[C@H](C)[C@@H](O)[C@H](N)[C@@H]2O)C[C@@H]2O[C@](O)(C[C@@H](O)C[C@@H](O)[C@H](O)CC[C@@H](O)C[C@@H](O)CC(=O)O[C@H]1C)C[C@H](O)[C@H]2C(=O)O`, the result was inactive.
`OCCOc1ccc(/C(=C(/CCCl)c2ccccc2)c2ccccc2)cc1`: the activity change, negative = inhibition was -9.9% and -6.02%.
Turning to `CCC(=O)OCC(=O)[C@]1(OC(=O)CC)[C@H](C)C[C@H]2[C@H]3[C@H]([C@@H](O)C[C@@]21C)[C@@]1(C)C=CC(=O)C=C1C[C@H]3Cl`, the activity change, negative = inhibition is -6.25%.
For `CC(C)(C)NCC(O)c1ccc(O)c(CO)n1` (stereo not given), the call was inactive.
Take `CC(C)N=c1cc2n(-c3ccc(Cl)cc3)c3ccccc3nc-2cc1Nc1ccc(Cl)cc1`: the activity change, negative = inhibition was -33.7%.
Take `Cn1cc(-c2nc(N[C@@H]3CCCC[C@@H]3N)c(F)c3c2C(=O)NC3)cn1`: the activity change, negative = inhibition came to 4.2% [at 5.25 µM].
Take `CCOC(=O)CCNc1cc(N2CCc3ccccc3CC2)nc(-c2ccccn2)n1`: the activity change, negative = inhibition was -97.3%.
For the compound `O=c1sn(-c2cccc3ccccc23)c(=O)n1Cc1ccccc1`, the outcome was inactive.
Take `COc1ccc(CNc2nc(N3CCC[C@H]3CO)ncc2C(=O)NCc2ncccn2)cc1Cl`: the outcome was inactive.
On to `Cc1c(Cl)cccc1S(=O)(=O)Nc1nc(CCN2CCOCC2=O)cs1`, for which the activity change, negative = inhibition was -11.4%.
As to `CC[C@H]1OC(=O)[C@H](C)[C@@H](O[C@H]2C[C@@](C)(OC)[C@@H](O)[C@H](C)O2)[C@H](C)[C@@H](O[C@@H]2O[C@H](C)C[C@H](N(C)C)[C@H]2O)[C@](C)(O)C[C@@H](C)C(=O)[C@H](C)[C@@H](O)[C@]1(C)O`, the “outcome” value was “inactive [at 27.1 µM]”.
On to `Cc1ccc(NS(=O)(=O)c2ccc3c(c2)C2C=CCC2C(c2ccc(C(=O)O)cc2)N3)cc1C` (stereo not given), for which the activity change, negative = inhibition is -18.7%.
For `O=[N+]([O-])O[C@@H]1CO[C@H]2[C@@H]1OC[C@@H]2O`, the activity change, negative = inhibition is -29.2% [at 114 µM].
Take `O=C(O)c1cc2ccccc2c(Cc2c(O)c(C(=O)O)cc3ccccc23)c1O`: the call was inactive.
For the compound `C1=C/COCc2cc(ccc2OCCN2CCCC2)Nc2nccc(n2)-c2cccc(c2)COC/1`, the Potency is 3.16 µM (active).
With `C[C@@H]1C(=O)OC2[C@H](O)[C@]34[C@H]5C[C@@H](C(C)(C)C)[C@]36[C@@H](OC(=O)[C@@H]6O)O[C@@]4(C(=O)O5)[C@]21O` (stereo not given in full), the activity change, negative = inhibition was -20.5%.
For the compound `COc1cc([C@@H](CC(=O)O)c2ccc(C)c(CN3C[C@@H](C)Oc4ccccc4S3(=O)=O)c2)cc2nnn(C)c12`, the activity change, negative = inhibition was 2.13%.
Turning to `COc1cc2c(cc1O)CCN[C@]21CS[C@@H]2c3c(OC(C)=O)c(C)c4c(c3[C@H](COC1=O)N1[C@@H]2[C@H]2c3c(cc(C)c(OC)c3O)C[C@@H]([C@@H]1O)N2C)OCO4`, the activity change, negative = inhibition was -92.8% [at 11.3 µM].
As to `Cc1cc(C)c2c(c1)[C@@H](N(Cc1cc(C(F)(F)F)cc(C(F)(F)F)c1)c1nnn(C)n1)CCCN2CC1CCC(C(=O)O)CC1` (stereo not given in full), the activity change, negative = inhibition is -28%.
As to `CCOc1nc2cccc(C(=O)O)c2n1Cc1ccc(-c2ccccc2-c2noc(=O)[nH]2)cc1`, the activity change, negative = inhibition was -24.5%.

Staying with this experiment, now noted: SARS-CoV-2 pseudovirus cell entry assay, luminescence; at 11.3 µM (top of the series).
For `C=C1C[C@@H]2CC[C@@]34C[C@H]5O[C@H]6[C@@H](O3)[C@H]3O[C@H](CC[C@@H]3O[C@H]6[C@H]5O4)CC(=O)C[C@@H]3[C@@H](OC)[C@@H](C[C@H](O)CN)O[C@H]3C[C@H]3O[C@@H](CC[C@@H]1O2)C[C@@H](C)C3=C`, the activity change, negative = inhibition was -91.9%.

The experiment is the same for the next values; noted with them: SARS-CoV-2 pseudovirus cell entry assay, luminescence; at 57.1 µM (top of the series).
In the case of `C=C1C[C@@H]2CC[C@@]34C[C@H]5O[C@H]6[C@@H](O3)[C@H]3O[C@H](CC[C@@H]3O[C@H]6[C@H]5O4)CC(=O)C[C@@H]3[C@@H](OC)[C@@H](C[C@H](O)CN)O[C@H]3C[C@H]3O[C@@H](CC[C@@H]1O2)C[C@@H](C)C3=C`, the activity change, negative = inhibition was -84.4%.

These data come from PubChem BioAssay (NCATS).
